This is an account of results in PubChem BioAssay (EPA / NIEHS).

A word on the AC50: it is the concentration at which the activity in the assay is half-maximal.

Structures are written as SMILES. Activity calls are given as the source filed them. Rule for the calls: active = hit-call score of the fitted dose curve at least 0.9, where 1 is the maximum; inactive = score below 0.9.

The nature of the first assay: CCTE_Padilla_ZF_144hpf_TERATOSCORE: (Legacy) CCTE's 144 Hour Post-fertilization zebrafish Assay Teratoscore, Padilla Lab (AID 2283679).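 For AC50: zebrafish embryos with chorions exposed by immersion from 6-8 hpf to 5 dpf with daily renewal; teratogenicity score from eye scoring of death hatching and malformations at 144 hpf; higher score means more developmental defects relative to DMSO baseline.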 The essentials: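 Larvae scored by eye at 144 hpf for death, hatching and malformations after a day in clean Hanks'. Before that, daily-renewed exposure at 80 uM (0.4% DMSO, 26C) from roughly 6-8 hpf through 5 dpf, 4 embryos per chemical.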
Turning to `O=C(CCCCCCCCc1cccnc1)N1CCC(C=C(c2ccccc2)c2ccccc2)CC1`, the AC50 was 14.2 µM (active).

For the compound `Cc1[nH]cnc1C[C@H]1CCc2c(C)c3ccccc3n2C1=O`, the AC50 was 13.8 µM (active).

For the compound `CCOC(=O)COc1ccc2c(c1)CC(NCC(O)c1cccc(Cl)c1)CC2` (centres undefined), the AC50 was 6.13 µM (active).

For the compound `CC(=O)OCCC(C)C`, the call was inactive.

For `CCCCCCc1ccc(O)cc1O`, the AC50 is 14.9 µM (active).

On to `O=C(OC[C@H]1O[C@@H](OC(=O)c2cc(O)c(O)c(OC(=O)c3cc(O)c(O)c(O)c3)c2)[C@H](OC(=O)c2cc(O)c(O)c(OC(=O)c3cc(O)c(O)c(O)c3)c2)[C@@H](OC(=O)c2cc(O)c(O)c(OC(=O)c3cc(O)c(O)c(O)c3)c2)[C@@H]1OC(=O)c1cc(O)c(O)c(OC(=O)c2cc(O)c(O)c(O)c2)c1)c1cc(O)c(O)c(OC(=O)c2cc(O)c(O)c(O)c2)c1`, for which the AC50 was 4.71 µM (active).

Consider `CCCN(C1CCN(C(=O)C2CCNCC2)CC1)[C@@H]1CCc2ccc(OC)cc2C1`, for which the compound was called inactive.

Take `CCCCC(CC)COC(=O)CCCCCCCCC(=O)OCC(CC)CCCC` (centres undefined): the compound was called inactive.

Turning to `CC/C(=C\C(=N/O)C(N)=O)C(C)[N+](=O)[O-]` (centres undefined), the result was inactive.

Another assay can be described thus: STM_H9_OrnithineISnorm_perc: Stemina devTOX quickPredict H9 human embryonic stem cell (hESC)-based Assay for Ornithine (ORN) Metabolite Biomarker, Normalized (AID 2283712).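 Note: ornithine released into spent medium during last day measured by mass spectrometry.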 In outline:
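H9 human embryonic stem cells kept pluripotent receive test chemical over 72 h, refreshed daily by media exchange. Media from the closing 24 h is deproteinized and analysed by UPLC-HRMS on an amide column; ornithine signal is scaled to labelled standard and vehicle.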
Consider `CCOC(=O)c1ccc(C2CCC(NC[C@H](O)COc3ccc(O)c(NS(C)(=O)=O)c3)CC2)cc1` (some centres undefined), for which the result was inactive.

As for `NC(=O)NO`, the AC50 is 371 µM (active).

With `Cn1c(=O)c2c(ncn2C)n(C)c1=O`, the outcome was inactive.

With `CNCc1ccc(NC(=O)c2c[nH]c3c2C(=O)CCC3)cc1`, the result was inactive.

As for `CC(C)CC(C)(O)C#CC(C)(O)CC(C)C` (centres undefined), the AC50 is 75 µM (active).

On to `Cn1cnc([N+](=O)[O-])c1Sc1ncnc2nc[nH]c12`, for which the AC50 is 3.25 µM (active).

With `CN(C)c1ccc(N=NS(=O)(=O)O)cc1`, the AC50 is 28.5 µM (active).

With `CCN(C(=O)c1cc(C)cc(OC[C@H](C)Nc2ccncc2)c1)C(C)C`, the result was inactive.

Turning to `O=c1n(CC2CO2)c(=O)n(CC2CO2)c(=O)n1CC1CO1` (centres undefined), the AC50 was 0.49 µM (active).

Consider `CC[C@H]1CC[C@H](NCc2cc3c(cc2OC)[C@H]2C[C@H]2C(=O)N3C)[C@H](c2ccccc2)N1`, for which the AC50 is 9.25 µM (active).

A short description of the next assay: STM_H9_CystineISnorm_perc: Stemina devTOX quickPredict H9 human embryonic stem cell (hESC)-based Assay for Cystine (CYSS) Metabolite Biomarker, Normalized (AID 2283713). In outline: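 H9 hESC, pluripotent; compound 72h, re-dosed q24h with medium change. Last-24h medium → 40% acetonitrile deproteinization → UPLC-HRMS. CYSS area / C13-CYSS standard, then % of 0.1% DMSO median.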
`CCOC(=O)c1ccc(C2CCC(NC[C@H](O)COc3ccc(O)c(NS(C)(=O)=O)c3)CC2)cc1` (some centres undefined): the AC50 was 1.37 µM (active).

With `NC(=O)NO`, the AC50 was 153 µM (active).

As to `Cn1c(=O)c2c(ncn2C)n(C)c1=O`, the AC50 is 181 µM (active).

In the case of `CNCc1ccc(NC(=O)c2c[nH]c3c2C(=O)CCC3)cc1`, the outcome was inactive.

Consider `CC(C)CC(C)(O)C#CC(C)(O)CC(C)C` (centres undefined), for which the AC50 is 60.1 µM (active).

As for `Cn1cnc([N+](=O)[O-])c1Sc1ncnc2nc[nH]c12`, the AC50 was 3.49 µM (active).

As to `CN(C)c1ccc(N=NS(=O)(=O)O)cc1`, the AC50 is 16.9 µM (active).

On to `CCN(C(=O)c1cc(C)cc(OC[C@H](C)Nc2ccncc2)c1)C(C)C`, for which the half-maximal activity concentration (AC50) is 7 µM (active).

In the case of `O=c1n(CC2CO2)c(=O)n(CC2CO2)c(=O)n1CC1CO1` (centres undefined), the AC50 is 0.166 µM (active).

As for `CC[C@H]1CC[C@H](NCc2cc3c(cc2OC)[C@H]2C[C@H]2C(=O)N3C)[C@H](c2ccccc2)N1`, the AC50 is 7.32 µM (active).
